# Test results reported in PubChem BioAssay.
# Records with an inconclusive call do not appear. Active and inactive are the calls of the source. Rule as the data show it, unless noted: active = inhibition above about 80%; inactive = the rest.
# Key:
# [1] = viability loss in pontine glioma line – cell-based, SU-DIPG-XVII, MIPE5.0, CellTiter-Glo, qHTS, dose response (AID 1347060; cut-off not given, nearly all actives have AC50 up to about 26 µM); conditions: CellTiter-Glo ATP luminescence
# [2] = viability loss in pontine glioma line – cell-based, SU-DIPG-XIII, MIPE5.0, CellTiter-Glo, qHTS, dose response (AID 1347064; cut-off not given, nearly all actives have AC50 up to about 23 µM); conditions: CellTiter-Glo ATP luminescence
# [3] = JHH-DIPG-1 glioma cell viability, MIPE5.0 library, CellTiter-Glo luminescence, qHTS (AID 1347067; cut-off not given, nearly all actives have AC50 up to about 26 µM;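 also: cells exposed to compound for 48 hours before readout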); conditions: JHH-DIPG-1 glioma viability, CellTiter-Glo ATP luminescence
# [4] = growth inhibition of DIPG cells – cell-based, MIPE5.0 library, qHTS (AID 1347068; cut-off not given, nearly all actives have IC50 up to about 30 µM); conditions: SU-DIPG-XXV viability
# [5] = growth inhibition, single agent or in combination, cell-based, chromothripsis tumors, cisplatin or BGB combos (AID 1671449); conditions: LFS_MB_P medulloblastoma cells;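 also: cells exposed for 96 hours; 0% = vehicle DMSO and 100% = killing by high DMSO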
# [6] = growth inhibition, single agent and combos, cell-based, chromothripsis tumors, cisplatin or BGB combos (AID 1671450); conditions: HDN33 neuroblastoma cells, stronger effect = higher value;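 also: cells exposed to compound for four days; 0% = vehicle DMSO and 100% = cell killing by high DMSO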
# [7] = growth inhibition, single agents and combos, ICB984, cell-based, cisplatin or BGB combos, synergistic combos for chromothripsis tumors (AID 1671451; call rule not given here;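 also: cells exposed for 96 hours before readout; 0% = vehicle DMSO and 100% = killing by high DMSO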); conditions: ICB984 medulloblastoma cells, drug combinations, stronger effect = higher value
# [8] = growth inhibition, single agents and combos, LFS_MB_1R, cell-based, cisplatin or BGB combos, synergistic combos for chromothripsis tumors (AID 1671452); conditions: LFS_MB_1R medulloblastoma cells, stronger effect = higher value;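 also: cells exposed for 96 hours before readout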
# [9] = growth inhibition, single agents and combos, HTB85, cell-based, BGB or cisplatin IC20 combos, synergistic combos for chromothripsis tumors (AID 1671453); conditions: HTB85 osteosarcoma cells, drug combinations, stronger effect = higher value;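 also: cells exposed for 96 hours before readout; 0% = vehicle DMSO and 100% = high DMSO killing control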
# [10] = growth inhibition, single agents and combos, CRL2098, cell-based, BGB or cisplatin IC20 combos, synergistic combos for chromothripsis tumors (AID 1671454); conditions: CRL2098 osteosarcoma cells, drug combinations, stronger effect = higher value;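 also: cells exposed for 96 h before readout; 0% = vehicle DMSO and 100% = killing by high DMSO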
# [11] = growth inhibition, single agents and combos, HD-MB03, cell-based, BGB or cisplatin IC20 combos, synergistic combos for chromothripsis tumors (AID 1671455; in the data active = inhibition above about 83%;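 also: 0% = vehicle DMSO and 100% = high DMSO as cytotoxic control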); conditions: HD-MB03 medulloblastoma cells, stronger effect = higher value
# [12] = growth inhibition, single agents and combos, UWB1.289, cell-based, BGB or cisplatin combos, synergistic combos for chromothripsis tumors (AID 1671456); conditions: UWB1.289 ovarian carcinoma cells, stronger effect = higher value;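 also: cells exposed to compound for four days; 0% = vehicle DMSO and 100% = killing by high DMSO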
# [13] = growth inhibition, single agents and combos, LFS_MB_2R, cell-based, cisplatin combos, synergistic combos for chromothripsis tumors (AID 1671457); conditions: LFS_MB_2R medulloblastoma cells, stronger effect = higher value;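 also: cells exposed to compound for four days before readout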
# [14] = growth inhibition, MDA-MB-436, cell-based, BGB or cisplatin combos, synergistic combos for chromothripsis tumors (AID 1671458; call rule not given here;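 also: cells exposed for 96 hours; 0% = vehicle DMSO and 100% = killing by high DMSO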); conditions: MDA-MB-436 breast carcinoma growth inhibition, drug combinations, stronger effect = higher value
# [15] = UWB1.289_BRCA1 ovarian cancer growth, cell-based, BGB or cisplatin combinations (AID 1671459); conditions: UWB1.289 BRCA1 ovarian carcinoma, drug combinations, stronger effect = higher value
# [16] = drug combination toxicity in non-malignant astrocytes – cell-based, BGB or cisplatin IC20 combos, cytotoxicity control for chromothriptic childhood tumor combination screen (AID 1671460); conditions: Human astrocytes, viability inhibition, drug combinations, at 0.5 µM, stronger effect = higher value;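 also: cells exposed to compounds for 96 hours before viability readout; 0% = vehicle and 100% = killing control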
# [17] = BT084 cell growth, single and combined drugs, ICGC_MB145, cisplatin and BGB IC40 combos (AID 1671461); conditions: BT084 medulloblastoma cells, drug combinations, stronger effect = higher value;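 also: cells exposed to drugs for 96 hours; 0% = vehicle DMSO and 100% = high DMSO full killing control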
# [18] = RCMB18 cell growth, single agent and combined, cisplatin and BGB IC40 combos (AID 1671462); conditions: RCMB18 medulloblastoma cells, stronger effect = higher value;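 also: cells exposed to compound for four days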
# [19] = CRL1545 cell growth, single agent and combined, cisplatin and BGB IC20 combos (AID 1671464); conditions: CRL1545 osteosarcoma cells, stronger effect = higher value;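 also: cells exposed to compound for 96 hours before readout; 0% = vehicle DMSO and 100% = high DMSO killing control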
# [20] = measured here: combination with BGB IC40, at 0.05 µM
# [21] = measured here: with BGB IC20 combination, at 0.5 µM
# [22] = measured here: with cisplatin IC20 combination, at 0.5 µM
# [23] = measured here: combination with cisplatin, at 0.5 µM
# [24] = measured here: combination with cisplatin, at 5 µM
smiles,measurement,setting,value
NC(=O)c1nc(F)c[nH]c1=O,outcome,[1],inactive
same,outcome,[2],inactive
same,outcome,[3],inactive
same,outcome,[4],inactive
same,inhibition,"[5]; at 0.5 µM, stronger effect = higher value",-5.96% (inactive)
same,inhibition,"[5]; measured here: combination with BGB IC20, at 0.005 µM",-6.89%
same,inhibition,"[5]; measured here: combination with BGB IC40, at 0.005 µM",86.3%
same,inhibition,[5]; [20],2.5%
same,inhibition,"[5]; measured here: combination with cisplatin, at 0.5 µM, stronger effect = higher value",-12.3%
same,inhibition,"[5]; measured here: combination with cisplatin, at 5 µM, stronger effect = higher value",-15%
same,inhibition,"[6]; BGB combo, at 5 µM",-13.7%
same,inhibition,[6]; at 0.5 µM,0.69% (inactive)
same,inhibition,"[6]; cisplatin combo, at 5 µM",-13.9%
same,inhibition,[6]; [21],-3.64%
same,inhibition,[6]; [22],-5.09%
same,inhibition,"[6]; single agent, at 5 µM",9.18%
same,inhibition,"[7]; BGB IC20 combo, at 0.005 µM",-3.29%
same,inhibition,"[7]; BGB IC40 combo, at 0.005 µM",-2.11%
same,inhibition,"[7]; BGB IC40 combo, at 0.05 µM",0.125%
same,inhibition,[7]; at 0.5 µM,0.29% (inactive)
same,inhibition,"[7]; cisplatin combo, at 0.05 µM",-4.93%
same,inhibition,"[7]; cisplatin combo, at 0.5 µM",4.34%
same,inhibition,"[7]; cisplatin combo, at 5 µM",4.92%
same,inhibition,"[7]; measured here: 5 uM single agent, at 5 µM",-8.47%
same,inhibition,[8]; at 0.5 µM,1.01% (inactive)
same,inhibition,[8]; [20],2.61%
same,inhibition,[8]; [23],-16.3%
same,inhibition,[8]; [24],16.6%
same,inhibition,[9]; at 0.5 µM,1.18% (inactive)
same,inhibition,"[9]; measured here: with BGB IC20, at 0.5 µM",-2.45%
same,inhibition,"[9]; measured here: with BGB IC20, at 5 µM",5.78%
same,inhibition,"[9]; measured here: with cisplatin IC20, at 0.5 µM",-2.57%
same,inhibition,"[9]; measured here: with cisplatin IC20, at 5 µM",4.67%
same,inhibition,"[9]; single agent, at 5 µM",17.5%
same,inhibition,[10]; at 0.5 µM,-7.02% (inactive)
same,inhibition,"[10]; measured here: combination with BGB at IC20, at 0.5 µM",-19%
same,inhibition,"[10]; measured here: combination with cisplatin at IC20, at 0.5 µM",9.34%
same,inhibition,[11]; at 0.5 µM,0.58% (inactive)
same,inhibition,"[11]; measured here: combo with BGB at IC20, at 0.5 µM",5.69%
same,inhibition,"[11]; measured here: combo with cisplatin at IC20, at 0.5 µM",-1.93%
same,inhibition,[12]; at 0.5 µM,4.26% (inactive)
same,inhibition,"[12]; measured here: inhibition with BGB combination, at 0.05 µM",6.54%
same,inhibition,"[12]; measured here: inhibition with cisplatin combination, at 0.05 µM",-1.23%
same,inhibition,[13]; at 0.5 µM,1.33% (inactive)
same,inhibition,[13]; [23],5.37%
same,inhibition,[13]; [24],9.87%
same,inhibition,[14]; at 0.5 µM,-2.87% (inactive)
same,inhibition,"[14]; measured here: BGB combination, at 0.5 µM",-1.29%
same,inhibition,"[14]; measured here: BGB combination, at 5 µM",-9.17%
same,inhibition,"[14]; measured here: cisplatin combination, at 0.5 µM",-10.9%
same,inhibition,"[14]; measured here: cisplatin combination, at 5 µM",-5.06%
same,inhibition,"[15]; BGB combination, concentration series, at 5 µM",-6.18%
same,inhibition,[15]; at 0.5 µM,1.49% (inactive)
same,inhibition,"[15]; cisplatin combination, concentration series, at 5 µM",2.48%
same,inhibition,[16],-3.48% (inactive)
same,inhibition,[16]; measured here: combo with BGB IC20,-7.39%
same,inhibition,[16]; measured here: combo with cisplatin IC20,-5.76%
same,inhibition,[17]; at 0.5 µM,-1.11% (inactive)
same,inhibition,"[17]; cisplatin combination, at 0.5 µM",6.95%
same,inhibition,"[17]; cisplatin combination, at 5 µM",-101%
same,inhibition,"[17]; measured here: BGB IC40 combination 0.05 uM, at 0.05 µM",-16.8%
same,inhibition,"[17]; single agent, at 5 µM",4.66%
same,inhibition,[18]; at 0.5 µM,-6.23% (inactive)
same,inhibition,"[18]; cisplatin combo, at 5 µM",8.94%
same,inhibition,"[18]; measured here: BGB IC40 combination, at 0.05 µM",-10.5%
same,inhibition,[18]; [23],-26.7%
same,inhibition,"[18]; single agent, at 5 µM",14.2%
same,inhibition,[19]; at 0.5 µM,13.8% (inactive)
same,inhibition,[19]; [21],6.76%
same,inhibition,[19]; [22],16%
same,inhibition,"[19]; single agent, at 0.05 µM",-15.2%
same,inhibition,"[19]; single agent, at 5 µM",-29.6%
